Experimental findings from paper PMC10726135, “HNF4α isoforms regulate the circadian balance between carbohydrate and lipid metabolism in the liver” are described below.

The full ranking holds about 18,000 sequences; the median of “log2 normalized intensity” is about 0.39, and the highest 2% start at about 6.6. What follows is part of a selection rich in the highest values, with near analogues and random picks from the rest.

The experiment has as its target T1, HNF4alpha2 (COS-7 nuclear extract) (Homo sapiens, UniProt P41235 1-474).
T1 sequence: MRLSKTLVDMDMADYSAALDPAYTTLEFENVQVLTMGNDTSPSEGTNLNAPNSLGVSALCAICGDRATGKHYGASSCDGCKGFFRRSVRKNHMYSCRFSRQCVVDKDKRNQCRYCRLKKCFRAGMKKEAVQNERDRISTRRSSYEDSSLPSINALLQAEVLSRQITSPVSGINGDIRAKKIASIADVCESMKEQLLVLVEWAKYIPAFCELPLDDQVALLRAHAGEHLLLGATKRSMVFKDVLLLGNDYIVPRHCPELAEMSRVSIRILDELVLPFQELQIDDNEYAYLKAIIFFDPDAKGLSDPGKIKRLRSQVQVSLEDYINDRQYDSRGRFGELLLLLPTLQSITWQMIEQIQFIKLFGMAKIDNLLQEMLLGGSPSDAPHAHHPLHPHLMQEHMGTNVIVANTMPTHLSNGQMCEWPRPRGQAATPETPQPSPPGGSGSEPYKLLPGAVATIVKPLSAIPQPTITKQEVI
Put plainly: protein-binding microarray; COS-7 nuclear extract on double-stranded Agilent 4x180k PBM; binding buffer, salt, pH and temperature not given in the material; high values mean tight binding. As to conditions: chain copies: 2; label: 3' end of strand 1 on the slide; dsDNA, one strand shown. In a few lines:
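The binding signal is Agilent software's gProcessedSignal after background correction and normalization. Arrays were a custom Agilent SurePrint G3 4x180k design of double-stranded ~60-nt oligonucleotides with ~44,000 test sequences in quadruplicate, probed with nuclear extracts of COS-7 cells transiently expressing a human HNF4α isoform. Scans were made at 2-µm resolution on an Agilent G2565CA scanner.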
For “AGCCCCACAGAGCAAAGGTCATGCATAGAAGCCTAGGGAGATTAGAGTATCGGTCGA”, the binding signal was 4.52 log2 normalized intensity. Next, “TAAGATTCTGGTCAAAGGTCAATGAAGCTCGCCTAGGGAGATTAGAGTATCGGTCGA”: 5.93 log2 normalized intensity. Turning to “CCCCCCACCCCACACACACACAGCATTCCAGCCTAGGGAGATTAGAGTATCGGTCGA”, the binding signal is 5.05 log2 normalized intensity. Next, “CAGGGTGGGGTCTCGCTGCTTCGGCCTTTGGCCTAGGGAGATTAGAGTATCGGTCGA”: 1.33 log2 normalized intensity. As for “CTATTATGCCTTGACTTCAAATCATACTGAGCCTAGGGAGATTAGAGTATCGGTCGA”, the binding signal stood at 0.897 log2 normalized intensity.

Regarding “GACTGTCTTAGGAAAGAACAGGTCAAAGGTGCCTAGGGAGATTAGAGTATCGGTCGA”, the binding signal is 3.91 log2 normalized intensity. Next, “CCCTGCCACTCTTTTTTAGACTTTGACCTCGCCTAGGGAGATTAGAGTATCGGTCGA”: 10 log2 normalized intensity; “TTGCCCACCAATGATCAAAGGTTAGTCTTAGCCTAGGGAGATTAGAGTATCGGTCGA”: 3.63 log2 normalized intensity. Next, “GACTGGAAGTTGCCCGAGCTGCCCTTTATCGCCTAGGGAGATTAGAGTATCGGTCGA”: 2.47 log2 normalized intensity; “TTAGCTATCAGTGTTGACCTCTGGACCTCAGCCTAGGGAGATTAGAGTATCGGTCGA”: 6.97 log2 normalized intensity; “TCATGGCTCACTGCACCTTGACCTCCTGGGGCCTAGGGAGATTAGAGTATCGGTCGA”: 4.99 log2 normalized intensity. For “GCAGTGGGACAAAGGTCACAGGAAAGGGACGCCTAGGGAGATTAGAGTATCGGTCGA” the value was 4.13 log2 normalized intensity; for “CGGTCAGCTGCTTGACTTAGTACATGGCCTGCCTAGGGAGATTAGAGTATCGGTCGA”, 0.557 log2 normalized intensity; for “GAAACCCTAAACCTGCAAACCTTTGACCTTGCCTAGGGAGATTAGAGTATCGGTCGA”, 5.31 log2 normalized intensity. Regarding “CTATTGTCCTATGACCCTGCCAAATCCCCCGCCTAGGGAGATTAGAGTATCGGTCGA”, the binding signal turned out to be 4.52 log2 normalized intensity. For “CTCCAAACATCTTTGGTATGGACTGATATTGCCTAGGGAGATTAGAGTATCGGTCGA” the value was 1.5 log2 normalized intensity. For “CCATATCACATTTTAAGGTCTGGCATTCTTGCCTAGGGAGATTAGAGTATCGGTCGA” the value was 1.37 log2 normalized intensity; for “GGCGTGACCCCCACTGCCTGCCTGCCAACTGCCTAGGGAGATTAGAGTATCGGTCGA”, 2.89 log2 normalized intensity. For “CCCCGCCTTGGCCTCCCGGAGAGGCCCCGCGCCTAGGGAGATTAGAGTATCGGTCGA” the value was 2.49 log2 normalized intensity.

As for “AGGTGACCTTTGCTCCGGTTCCCAATAAGTGCCTAGGGAGATTAGAGTATCGGTCGA”, the binding signal is 5.06 log2 normalized intensity.

As for “GCTAAGAGACAGCTCCACAGCTGGACTTTGGCCTAGGGAGATTAGAGTATCGGTCGA”, the binding signal stood at 5.15 log2 normalized intensity. Regarding “TCCTTTGGATCATGTGTCTGAGCAAGTTTCGCCTAGGGAGATTAGAGTATCGGTCGA”, the binding signal was 2.08 log2 normalized intensity. Take “CAAAGGGTCAAGTTCAGATCCTGGCCATGCGCCTAGGGAGATTAGAGTATCGGTCGA”: the binding signal stood at 0.748 log2 normalized intensity. For “ACTTCAAAGGGTGTTGTGACTACCTGGTTAGCCTAGGGAGATTAGAGTATCGGTCGA” the value was 0.524 log2 normalized intensity.

In the case of “TATTCCCAGGTTCCAAAGGTCACCCGTATTGCCTAGGGAGATTAGAGTATCGGTCGA”, the binding signal came out at 6.51 log2 normalized intensity. Next, “CAGCCTGGAGGAGGGCGAGGCCGAGCCTCAGCCTAGGGAGATTAGAGTATCGGTCGA”: -0.906 log2 normalized intensity; “CTTCTGCCCCCGCAGACCCAGTCTTAGGGAGCCTAGGGAGATTAGAGTATCGGTCGA”: 4.14 log2 normalized intensity; “AGATTTGAATATGTACATGGACTTTGAACCGCCTAGGGAGATTAGAGTATCGGTCGA”: 10.3 log2 normalized intensity. For “TCTCGGTCAAACCTTTGACCCTTTATAATCGCCTAGGGAGATTAGAGTATCGGTCGA” the value was 5.95 log2 normalized intensity; for “ATGGACTTTGAAGGAGATTCCTGTGTCAGCGCCTAGGGAGATTAGAGTATCGGTCGA”, 0.984 log2 normalized intensity. For “TTGTTTACTCATGTGGTCCTAAGACTAACCGCCTAGGGAGATTAGAGTATCGGTCGA” the value was -0.3 log2 normalized intensity.

“CTGAGCCTCAGAACCATTTGTGAGGATGGGGCCTAGGGAGATTAGAGTATCGGTCGA”: the binding signal was found to be -0.528 log2 normalized intensity. Next, “TTCCTCCCTTGGAATGTGACCTTAGACCCCGCCTAGGGAGATTAGAGTATCGGTCGA”: 8.18 log2 normalized intensity; “TGCATGCAAAAAGGCTGACCTTTGACTCTCGCCTAGGGAGATTAGAGTATCGGTCGA”: 7.57 log2 normalized intensity; “CTGGCATCTGGTCAGGGGTCAAGAAGCTCTGCCTAGGGAGATTAGAGTATCGGTCGA”: 2.21 log2 normalized intensity. Next, “TCTGCCTTTTATCTATTTGTCGCCTCTGACGCCTAGGGAGATTAGAGTATCGGTCGA”: 0.141 log2 normalized intensity; “ATACTTAGGATTTTTGTGCCTCTTTGGTGAGCCTAGGGAGATTAGAGTATCGGTCGA”: 1.13 log2 normalized intensity. Take “AGTGGAGAAATAACATTAATGGAAATGCCTGCCTAGGGAGATTAGAGTATCGGTCGA”: the binding signal was determined as -0.84 log2 normalized intensity. For “TGGACTTTGAACCTCTCTTCTTTTTCGTCTGCCTAGGGAGATTAGAGTATCGGTCGA”, the binding signal came to 6.71 log2 normalized intensity. For the sequence “AGGCCTGGAACCTGTCTGACAGGATGAATTGCCTAGGGAGATTAGAGTATCGGTCGA”, the binding signal came to -0.627 log2 normalized intensity.

As for “GGGCGAGAGAGTTCTATGGGATGACCTTTGGCCTAGGGAGATTAGAGTATCGGTCGA”, the binding signal was 6.25 log2 normalized intensity. As to “ACACAATATTATGTTTTGTTATCTGTGCCAGCCTAGGGAGATTAGAGTATCGGTCGA”, the binding signal worked out at 1.17 log2 normalized intensity.

On to “CGCTCCCCTCCCCCACCCGCGGTCCGTCCCGCCTAGGGAGATTAGAGTATCGGTCGA”, for which the binding signal turned out to be 5.86 log2 normalized intensity.

Take “GGCAAAACACCCCTTTCACTTCTTCCCCTCGCCTAGGGAGATTAGAGTATCGGTCGA”: the binding signal was determined as 3.8 log2 normalized intensity. For “CTGTACACTTACAAGTGTACAAAGGTCACTGCCTAGGGAGATTAGAGTATCGGTCGA” the value was 7.61 log2 normalized intensity.
